A selection: hits, their analogues and other compounds. The true share with any hit is near 5.9%.
ABHD5-PLIN5 inh – ABHD5-PLIN5 interaction inhibitors, primary screen, cell lysate, split luciferase complementation, luminescence; AID 602281, 2012; Split G. princeps luciferase complementation, 4 h; inhibition, % at 4 µM; Perilipin-5 (Homo sapiens) + 1-acylglycerol-3-phosphate O-acyltransferase ABHD5 (Homo …; 0.78% of 360,000 active;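 active = inhibition above the mean inhibition across every tested compound plus 3 SD, cut at about 22% in these data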
PRMT1 inh – PRMT1 methyltransferase inhibitors, primary screen, biochemical, fluorescence polarization; Protein arginine N-methyltransferase 1 (Homo sapiens), Q99873; recombinant PRMT1, activity-based probe fluorescence polarization; inhibition, % at 2.79 µM; 1.3% of 370,000 active; AID 652257, 2013;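 active = inhibition above about 21% made by adding two undisclosed values, limit read from the data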
Rtt109 HAT inh – inhibitors of C. albicans Rtt109/Vps75 HAT, primary screen, biochemical, ThioGlo CoA-SH fluorescence, plate reader | 0.16% of 330,000 active | purified Rtt109/Vps75, 4 h | inhibition, % at 34.9 µM;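 active = inhibition of at least 50% in every replicate; inconclusive = best replicate reaches 50% inhibition but some replicates fall short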
Target sequence (Q5AAJ8 whole entry, looked up): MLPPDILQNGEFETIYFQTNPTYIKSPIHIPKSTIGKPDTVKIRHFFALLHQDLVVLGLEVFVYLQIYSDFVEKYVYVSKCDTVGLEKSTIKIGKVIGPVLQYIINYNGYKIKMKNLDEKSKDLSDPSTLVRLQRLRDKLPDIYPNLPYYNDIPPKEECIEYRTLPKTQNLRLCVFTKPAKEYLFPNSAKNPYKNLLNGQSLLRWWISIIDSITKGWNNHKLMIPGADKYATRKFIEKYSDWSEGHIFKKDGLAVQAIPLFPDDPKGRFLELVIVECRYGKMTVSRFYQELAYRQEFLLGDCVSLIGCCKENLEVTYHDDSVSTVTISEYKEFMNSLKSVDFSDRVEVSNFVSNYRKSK
rCAG RNA binder – binders of r(CAG) RNA repeats, primary screen, biochemical, fluorescence; r(CAG) RNA repeat, TO-PRO-1 dye displacement fluorescence; inhibition, % at 3 µM; 1.3% of 370,000 active; AID 651821, 2012;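 active = inhibition above the plate cutoff, the mean of all test compounds on that plate plus 3 SD, cut at about 35% in these data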;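 note: higher means more dye released from RNA so lower well fluorescence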
ALR inh – inhibitors of human ALR sulfhydryl oxidase, primary screen, biochemical, H2O2 detection, HRP-luminol luminescence, single point; FAD-linked sulfhydryl oxidase ALR (Homo sapiens), P55789; purified ALR, DTT oxidation; inhibition, % (concentration not given with the values); 3.8% of 290,000 active; AID 485317, 2010;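 active = mean replicate inhibition above about 79%, with every replicate also reaching it, limit read from the data; inconclusive = only one of the two criteria met; inactive = mean below limit and not every replicate reaching it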
Target sequence (P55789 whole entry, looked up): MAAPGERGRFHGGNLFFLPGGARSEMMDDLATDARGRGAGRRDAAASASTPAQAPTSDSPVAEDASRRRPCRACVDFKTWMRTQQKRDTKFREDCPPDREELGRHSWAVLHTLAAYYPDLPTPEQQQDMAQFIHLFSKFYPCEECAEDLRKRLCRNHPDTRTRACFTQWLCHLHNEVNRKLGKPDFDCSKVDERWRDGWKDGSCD
LANA-H2B inh – blockers of LANA interaction with H2A/H2B – biochemical, FP readout, HTS, primary screen; Protein LANA1 (Human herpesvirus 8 type P (isolate GK18)), Q9QR71; cell-free LANA-H2A/H2B peptide, fluorescence polarization; inhibition, % (test concentration not listed); 0.6% of 320,000 active; AID 2629, 2010; in the data active = inhibition mostly above about 10%, no sharp cut-off; inactive = mostly below about 6.7%
Numbers stand for hits; n = inactive; u = inconclusive; x = no result given; + = active, no number; ! = not active in a repeat.

SMILES	ABHD5-PLIN5 inh	PRMT1 inh	Rtt109 HAT inh	rCAG RNA binder	ALR inh	LANA-H2B inh
Nc1cccc(N2C(=O)c3cccc4c(N)ccc(c34)C2=O)c1	n	113	n	n	n	26
O=c1oc2ccccc2cc1-c1csc(NN=C2CCCC2)n1	n	n	n	n	98	n
CC(C)C[C@H]1CNC(=O)C(=O)N1C[C@H]1CCCN1C[C@H](CC(C)C)N1C[C@H](CC(C)C)N(CCc2ccccc2)C(=O)C1=O	n	n	x	n	x	x
COc1cccc(NC(=O)C2(C)CCN2C(=O)CC2CCCC2)c1 (stereo not given)	n	n	x	n	x	x
O=C1C(Cl)=C(N2CCCCCC2)C(=O)N1c1ccccc1Cl	n	n	n	n	n	n
O=C(N/N=C/c1ccc(O)c(O)c1)c1cccc(S(=O)(=O)N2CCCCC2)c1	n	n	n	n	99.0	n
COc1ccc(/C=N/NC(=O)c2nn(C)cc2Br)cc1CSCc1ccco1	n	n	n	n	98.4	n
COc1cccc(-c2nc(CS(=O)(=O)CC(=O)NC3CCC(C)CC3)c(C)o2)c1 (stereo not given)	n	n	n	n	n	n
O=C(CSc1ccc2c(c1)OCCO2)Nc1ccc(Br)cn1	n	n	n	n	n	n
Cc1ccsc1C(=O)NNC(=O)CCN1CCN(c2ccccc2)CC1	n	n	u	n	93.6	n
O=C(NCCN1CCC(Cc2ccccc2)CC1)C1CCCN(S(=O)(=O)c2ccc(Br)s2)C1 (stereo not given)	x	n	x	n	x	x
O=C(O)c1cc(S(=O)(=O)Nc2ccc3oc(=O)sc3c2)ccc1O	x	86	x	60	n	n
COCCCn1c(C(=O)N2CC(C)OC(C)C2)cc2c(=O)n3ccccc3nc21 (stereo not given)	n	n	n	n	n	n
O=[N+]([O-])c1ccc(N/N=C2\CC3CC=CC23)cc1 (stereo not given)	n	n	n	n	96	n
CC(=O)Nc1nnc(CCS(=O)(=O)c2ccc(C)c(C)c2)s1	n	n	59	n	x	n
N#Cc1ccc2nc(-c3ccc(CN4CCC(c5nc6ccccc6[nH]5)CC4)cc3)c(-c3ccccc3)nc2c1	x	n	x	n	x	x
Cc1ccc2nc3c(c(Nc4cccc(O)c4)c2c1)CCC3	n	n	n	n	98	n
O=c1cc(CN2CCN(c3ccc(F)cc3)CC2)nc2sccn12	n	n	n	n	98	n
CCOC(=O)CNC(=O)CSc1nc(-c2ccc(C)cc2)ns1	n	n	n	n	n	n
O=C(NCc1ccccc1Cl)[C@H]1CCCN1C(=O)[C@H]1CCCN1C(=O)c1cccs1	n	n	x	n	x	x
Nc1cccc(-c2cc3ccccc3oc2=O)c1	n	n	n	n	99.0	n
O=S(=O)(Nc1cccnc1)c1cc(Cl)ccc1Cl	n	n	n	n	n	n
O=C(/C=C(\Nc1cccc(Cl)c1F)c1ccccc1)c1ccccc1	x	n	x	n	x	x
CN(C(=O)CSC1=NCCS1)c1ccccc1	n	n	n	n	n	n
C/C(=N\NC(=O)CSCc1ccccc1Cl)c1cc(O)ccc1O	n	n	n	n	98	n
SMILES	ABHD5-PLIN5 inh	PRMT1 inh	Rtt109 HAT inh	rCAG RNA binder	ALR inh	LANA-H2B inh
CC1(C(=O)Nc2nccs2)CCN1C(=O)CC(c1ccccc1)c1ccccc1 (stereo not given)	n	n	x	n	x	x
COc1ccc(CNC(=O)Cn2ncn3c(cc4ccccc43)c2=O)cc1	n	n	n	n	x	n
O=C1C2CCCCN2C(=O)N1CCCCN1CCN(c2cccc(Cl)c2)CC1 (stereo not given)	n	n	n	n	n	n
COc1ccccc1-c1cccc2nccn12	n	n	x	n	x	x
O=C(CNC(=O)C1CCCCC1)OCn1nnc2ccccc2c1=O	n	n	n	n	n	15
Cn1ccnc1SCC(=O)c1c[nH]c2ccccc12	n	n	n	n	96.2	n
COc1cc(C(=O)NN=C2c3ccccc3-c3ccccc32)cc(OC)c1OC	x	n	x	n	x	x
O=C(O)C1CCN(C(=O)COc2ccc3c(c2)oc(=O)c2ccccc23)CC1	n	n	n	n	n	n
Cc1n[nH]c(C)c1S(=O)(=O)NCCc1c[nH]c2ccccc12	x	n	x	n	x	x
CCn1c(C)nc2cc(C(=O)NNC(=S)Nc3ccc(Cl)cc3)ccc21	n	n	n	n	87.1	n
N#C/C(=C\c1ccc([N+](=O)[O-])cc1)C(=O)Nc1ccccc1O	n	n	n	n	86	n
CCOC(=O)N1CCN(C(=O)CS(=O)Cc2nc(-c3ccc(C)cc3)oc2C)CC1 (stereo not given)	n	n	n	n	x	n
CCn1c(SCC(=O)N/N=C/c2ccc(O)c(OC)c2)nc2ccccc21	n	n	n	n	99	n
Cn1ccnc1SCC(=O)Nc1ccc2nc(SCC(=O)NC3CC3)sc2c1	x	x	x	x	98.5	n
COc1ccc(NC(=O)CN(C)C(=O)C(Sc2ccccc2)c2ccccc2)cc1 (stereo not given)	n	n	n	n	n	60
CCCCOc1ccc(C(=O)n2ccc3ccc(-c4ccc5ccn(Cc6cccc(C(=O)OC)c6)c5c4)cc32)cc1	x	n	x	n	x	x
CCN(CC)CCn1c2c(c(SCC(=O)Nc3cccc4ccccc34)nc1=O)CCC2	n	n	n	n	97	n
CCn1c(SCC(=O)Nc2nc(C)cs2)nnc1C(NC(=O)c1ccccc1Cl)C(C)C (stereo not given)	n	n	n	n	n	n
CC(=O)N1CCOC12CCN(Cc1ccccc1)CC2	n	n	x	n	x	x
Cc1cc(C(=O)N2CCN(C/C=C/c3ccccc3)CC2)cs1	n	x	n	x	n	n
O=C(CSc1nc2nc(-c3cccs3)cc(C(F)(F)F)c2c(=O)[nH]1)Nc1ccc(F)c(F)c1	n	n	n	68	n	n
O=C(CC(Nc1ccccc1)C(=O)O)c1ccccc1 (stereo not given)	23	n	n	n	n	n
O=C(/C=C/c1ccc2ccccc2n1)c1cc(Br)ccc1O	n	n	n	n	x	n
NNc1nc2ccccc2nc1C(F)(F)F	n	n	n	n	n	n
COc1ccc(C(C(=O)N(C)C2CCCC2)N(Cc2ccc(F)cc2)C(=O)c2csc(-c3ccccc3)n2)cc1OC (stereo not given)	x	n	x	n	x	x
O=C1CC(N2CCSCC2)C(=O)N1c1cccc(Br)c1 (stereo not given)	n	n	n	n	n	n
O=C(NCC1CCCO1)c1cc2c([nH]c3ccccc32)c(-c2cccc(Cl)c2)n1 (stereo not given)	n	x	n	x	n	n
CCn1c(C)nc2cc(C(=O)N/N=C/c3cccc(O)c3O)ccc21	n	n	n	n	99.0	n
